# Results taken from PubChem BioAssay AID588342 (National Center for Advancing Translational Sciences (NCATS), 2011).
# Hit rate of the full screen: of about 360,000 compounds, about 25,000 (6.9%) were called active. Another 9% or so got no clear call; they are omitted. The sample holds actives, similar compounds and a random draw of the others, so the mix is not that of the screen. Unmarked numbers belong to inactive results. The call rests on the fitted dose curve; in most records, active means well fitted inhibition curve with a large enough effect; inconclusive means small, poorly fitted or top-dose-only effect; inactive means flat fitted curve, though single readings scatter.
# Molecular target: Luciferin 4-monooxygenase (Photinus pyralis) (UniProt P08659)
# Sequence (P08659 whole entry, looked up): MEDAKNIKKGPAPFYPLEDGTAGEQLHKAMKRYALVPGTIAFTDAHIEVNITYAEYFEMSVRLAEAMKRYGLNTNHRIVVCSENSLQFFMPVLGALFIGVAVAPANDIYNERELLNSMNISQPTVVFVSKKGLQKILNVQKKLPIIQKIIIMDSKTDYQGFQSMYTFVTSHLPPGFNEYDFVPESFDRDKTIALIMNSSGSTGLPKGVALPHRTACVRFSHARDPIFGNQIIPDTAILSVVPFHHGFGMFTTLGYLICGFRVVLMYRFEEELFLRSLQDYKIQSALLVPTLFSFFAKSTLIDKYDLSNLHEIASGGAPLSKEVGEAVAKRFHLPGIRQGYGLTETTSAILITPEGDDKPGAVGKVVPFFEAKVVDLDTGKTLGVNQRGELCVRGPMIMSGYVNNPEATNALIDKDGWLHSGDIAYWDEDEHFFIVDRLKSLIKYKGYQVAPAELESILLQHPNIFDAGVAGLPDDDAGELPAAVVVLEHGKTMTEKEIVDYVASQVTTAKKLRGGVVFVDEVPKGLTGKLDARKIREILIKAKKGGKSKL
# Assay: qHTS profiling assay for firefly luciferase inhibitor/activator using purifed enzyme and Km concentrations of substrates (counterscreen for miR-21 project); further: nearly all actives have a fitted effect of over 55% in size;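 on activity change, negative = inhibition: plate controls were vehicle for no effect and reference inhibitor for full effect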
# Settings: purified FLuc, luminescence inhibition; series mostly up to 57.5 µM; activity change, negative = inhibition: at the top concentration
# Method in brief: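 Biochemical qHTS of compounds, final roughly 60 µM downward over six points, against 10 nM purified firefly luciferase using Km concentrations of substrates (10 uM D-luciferin, 10 uM ATP) in Tris acetate pH 7.5 buffer; luminescence output.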
# Potency means the concentration at half of the fitted maximal effect.
Structure (SMILES),"activity change, negative = inhibition",Potency
Cc1ccc(S(=O)(=O)c2c(Nc3cccc(Cl)c3)sc(C(=O)c3ccc4c(c3)OCO4)c2N)cc1,-0.174%,
CN(C)c1cc(N)c2ccccc2n1 (tested in a mixture with another compound),-2.37%,
CCOc1ccc(N=C2NC(=O)S/C2=C\c2ccc(O)cc2)cc1,-7.47%,
COc1ccc(C2(C)NC(=O)N(CC(=O)c3ccc4c(c3)OCO4)C2=O)cc1 (centres undefined),5.52%,
COc1ccc2nc(C)cc(Nc3cccc(C(=O)O)c3)c2c1,2.77%,
CN(CC(=O)NNC(=O)CNC(=O)c1ccccc1Cl)S(=O)(=O)c1ccc(Cl)cc1,-0.0194%,
CCN(CC)c1ccc(NC(=O)CN2CCN(CC(=O)Nc3ccc(Cl)cc3)CC2)cc1,-6.9%,
CNS(=O)(=O)c1ccc(N2CCCC2=O)c([N+](=O)[O-])c1,-1.57%,
COc1cccc(NC(=O)Cn2c(=O)cc(C)c3c(C)nn(-c4cccc(F)c4)c32)c1,-13.9%,
Cc1ccc(CNC(=O)CSc2c3c(nc4cc(Cl)ccc24)CCCC3)cc1,3.6%,
O=C(Nc1ccc(S(=O)(=O)Nc2nccs2)cc1)c1cc(-c2ccncc2)nc2ccccc12,-10.6%,
O=c1[nH]nc(CSCc2ccccc2Cl)[nH]1,2.07%,
CC(O)c1ccc(OCCN(C)c2ccccn2)cc1 (centres undefined),,15.1 µM (active)
COc1cc(/C=C(/NC(=O)c2ccccc2)C(=O)Nc2cccc(O)c2)c([N+](=O)[O-])cc1OC,0.805%,
O=C(O)Cc1ccc(NC(=O)c2cccs2)cc1,,12 µM (active)
Cc1nn(-c2ccccc2)c(C)c1/C=C/C(=O)OC(C)C(N)=O (centres undefined),0.623%,
O=C(N/N=C\c1cccnc1)c1cc(-c2ccccc2)nc2c(Cl)cccc12,-16.6%,
COc1ccc(NC(=O)CSc2nc3ccccc3c(=O)n2C)cc1,-0.538%,
COc1ccc(/C=C2\N=C3CCCN3C2=O)cc1,,15.1 µM (active)
O=C(CCS(=O)(=O)c1ccccc1)Nc1nc2c(s1)CCCC2,-2.31%,
O=C(N/N=C/c1ccc([N+](=O)[O-])cc1)C(=O)N1CCCC1,1.64%,
Cc1ccccc1NC(=S)NC(=O)Cc1ccc(Cl)cc1,0.112%,
O=C(OCC#CCSc1nnc(-c2ccncc2)o1)c1sc2ccccc2c1Cl,-11.9%,
Cc1cc(C(=O)COC(=O)CNC(=O)c2ccc(F)cc2)c(C)n1Cc1ccco1,,6.75 µM (active)
Cc1cc[n+](-c2[nH]c(=O)sc2/C=N/NC(=O)c2ccccc2[O-])cc1C,0.934%,

Structure (SMILES),"activity change, negative = inhibition",Potency
Nc1ccccc1SC(C[N+](=O)[O-])c1ccccc1 (centres undefined),,10.7 µM (active)
CCc1ccc(NC(=O)N2CCc3ccccc3C2)cc1,,12 µM (active)
CCOC(=O)N1CCc2c(sc3c2c(=O)n(Cc2ccccc2)c(=O)n3CC(=O)Nc2cccc(C)c2)C1,-1.56%,
COC(=O)C(C)Oc1ccc2c(c1)O/C(=C\c1cccc(Br)c1)C2=O (centres undefined),-19.3%,
NC1=NC(=O)S/C1=C\c1ccc(O)cc1,-7.93%,
CC(C)(C)c1ccc(C(=O)NCC(c2ccc(Cl)cc2)N2CCOCC2)cc1 (centres undefined),-10.9%,
CCOC(=O)c1csc(NC(=O)Nc2cccc(OC)c2)n1,-6.53%,
C1=C(CCNc2ncnc3c2cnn3-c2ccccc2)CCCC1,,3.38 µM (active)
COc1ccccc1N1CCN(C(=O)C(=O)N/N=C/c2ccccc2F)CC1,4.07%,
CCOC(=O)CCc1c(C)c2ccc(OCc3nn[nH]n3)c(C)c2oc1=O,,15.1 µM (active)
Cn1c(=O)c2c(n(Cc3ccccc3)c1=O)NC(=O)C2CC(=O)N1CCc2ccccc2C1 (centres undefined),0.136%,
O=C(Nc1c(C(=O)N2CCN(c3ccc(F)cc3)CC2)oc2ccccc12)c1ccco1,-7.89%,
Cc1ccccc1CSc1nnc(-c2ccccc2)c(=O)[nH]1,,19 µM (active)
CCc1sc(C(=O)N2CCN(CC(=O)Nc3cccc(F)c3)CC2)cc1C,,13.5 µM (active)
CCOC(=O)c1cc(-c2ccccc2)n(CCC(=O)Nc2ccccc2CC)c1C,-1.81%,
CCOc1ccc(C(=O)Nc2ccc3nc4c(c(Nc5ccccc5OC)c3c2)CCCC4)cc1,-11.2%,
O=S(=O)(c1cccc(S(=O)(=O)N2CCC(n3nnc4ccccc43)CC2)c1)N1CCCCC1,0.624%,
COc1ccc(N2CCN(C(=O)CSCc3nc(-c4ccccc4Cl)oc3C)CC2)cc1,-11.4%,
CCOC(=O)C1CCC(CN(Cc2ccc(OC)cc2)S(=O)(=O)c2ccc(F)c(C(=O)Nc3cc(C)ccc3C)c2)CC1 (centres undefined),3.04%,
CCC(CC)c1nnc(NS(=O)(=O)Cc2ccccc2)s1,-1.81%,
CCOC(=O)N1CCC(NC(=O)c2cnn(-c3cccc(C)c3)c2C2CCN(C(=O)OC(C)(C)C)CC2)CC1,1.48%,
COc1ccc(-c2nnc(SCC(=O)Nc3ccc(C(C)C)cc3)nc2-c2ccc(OC)c(OC)c2)cc1OC,4.68%,
COc1ccc(N(Cc2ccccc2)S(=O)(=O)c2cccc(C(=O)O)c2)cc1,1.17%,
O=C(O)c1ccc(NS(=O)(=O)c2ccc3c(c2)C(=O)c2cc(S(=O)(=O)Nc4ccc(C(=O)O)cc4)ccc2-3)cc1,,23.9 µM (active)
